This is a sample that favours compounds with a hit; in the whole collection about 8.8% have one here.
IL1B secr inh – blocks inflammasome-driven IL-1 beta release. activity change, % at 57.5 µM. hit rate 4.7% among 360,000. THP-1 LPS/ATP IL-1B secretion, AlphaLISA, 16 h; active compounds read low; in the data active means activity change below about -50%; inconclusive means mostly about -30% to -49%
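Secreted IL-1B measured by AlphaLISA bead assay after 16 h compound exposure of THP-1 cells; compounds (final up to 57.5 uM) added 1 h before LPS (250 ng/mL) and ATP (1.25 mM) stimulation; lower signal means less secretion.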
HT1080 IDH1KD tx – HT-1080 IDH1 knockdown cell toxicity (counter line) | HT-1080 IDH1 knockdown viability, ATP luminescence, 48 h | Potency, µM (doses to about 46.1 µM), usual class: cytotoxic | hit rate 2% among 360,000
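After a 2 h attachment period, IDH1KD HT-1080 cells took pin-transferred compound for 48 h at 37 °C; ATP-based luminescence after 10 min room-temperature reagent incubation reported viability.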
KB-V1 MDR tox – KB-V1 MDR subline cytotoxicity | KB-V1 MDR cells viability, CellTiter-Glo, 72 h | Potency, µM (top dose mostly 46.1 µM), usual class: cytotoxic | hit rate 3.4% among 400,000; further: nearly all actives have a fitted effect of over 60% in size
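KB-V1 MDR subline cells in DMEM (phenol-red free, 10% FBS) exposed to compounds in qHTS concentration series for 72 h at 37 degrees C. Viability read by CellTiter-Glo luminescence; concentration-effect curves fitted after normalization and correction.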
KB-3-1 tox – KB-3-1 parental cell cytotoxicity; KB-3-1 viability, CellTiter-Glo ATP luminescence, 72 h; Potency, µM (top dose mostly 46.1 µM), usual class: cytotoxic; hit rate 1.4% among 400,000; further: nearly all actives have a fitted effect of over 60% in size
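Parental KB-3-1 adenocarcinoma cells in phenol-red-free DMEM with 10% FBS were pin-treated with compounds at several concentrations, incubated 72 h at 37 °C, and viability read by CellTiter-Glo luminescence; concentration-effect curves were fitted after normalization.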
HT1080-NT tox – kills 2HG-producing HT-1080-NT fibrosarcoma cells. HT-1080-NT fibrosarcoma viability, CellTiter-Glo ATP luminescence, 48 h. Potency, µM (series often up to 46.1 µM), most hits filed as cytotoxic. hit rate 1.6% among 360,000;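 further: NT is the 2HG producing partner of a matched IDH1 knockdown line; nearly all actives have a fitted effect of over 55% in size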
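750 cells/well, RPMI + 5% FBS; 2 h settle, compound pin-transfer, 48 h at 37 degrees C. CellTiter-Glo 10 min RT, luminescence. Normalized to DMSO and media-only wells.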
Large screens that a line does not name were inactive; ! = repeats disagree. Unless noted, the call rests on the fitted dose curve; in most records, active means well fitted curve in the direction sought with a large enough effect; inconclusive means small, poorly fitted or top-dose-only effect, or another doubt; inactive means no such curve, though single readings can be large; an effect the other way counts as inactive or inconclusive.

Cc1sc(NC(=O)c2ccco2)c(C(Nc2ccccn2)c2ccccc2)c1C (stereo not drawn)	IL1B secr inh -51
O=[N+]([O-])c1ccc(-c2nc3ccc([N+](=O)[O-])cc3[nH]2)cc1	IL1B secr inh -90.6, HT1080 IDH1KD tx inconclusive, KB-V1 MDR tox inconclusive, HT1080-NT tox inconclusive
O=C(CSc1ccc2ccccc2c1)NC1CCCc2ccccc21 (stereo not drawn)	KB-V1 MDR tox 15µM
c1cncc(CSc2ccc(-c3cccs3)nn2)c1	IL1B secr inh -60, HT1080 IDH1KD tx inconclusive, KB-V1 MDR tox inconclusive
COc1cccc2[nH]c3c(N4CCC(C)CC4)ncnc3c12	IL1B secr inh -52, KB-V1 MDR tox inconclusive, KB-3-1 tox inconclusive
CC(=O)Nc1nonc1-c1nc2ccccc2n1Cc1ccccc1	HT1080 IDH1KD tx 11.6µM, KB-V1 MDR tox 16.4µM, KB-3-1 tox 14.6µM, HT1080-NT tox 16.4µM
COc1cccc(CN(C)C(=O)c2ccc(Cl)c(S(=O)(=O)N3CCCCCC3)c2)c1OC	IL1B secr inh -53, KB-V1 MDR tox inconclusive
Cc1cc(C)c2nc(SC(C)C#N)cc(C)c2c1 (stereo not drawn)	KB-V1 MDR tox inconclusive, KB-3-1 tox inconclusive
Cc1ccc(NC(=O)C(c2ccccc2)c2ccccc2)c(O)c1	IL1B secr inh -56.0
COc1ccc(NS(=O)(=O)c2ccc3c(c2)n(C)c(=O)n3C)cc1	IL1B secr inh -70.4
CCC(C)(C)n1nnnc1C(c1cc2cc(C)ccc2[nH]c1=O)N1CCCc2ccccc21 (stereo not drawn)	IL1B secr inh inconclusive, KB-V1 MDR tox inconclusive
Cc1ccc(C(=O)N2CCN(c3ccc(NC(=O)COc4ccccc4C)cc3)CC2)cc1	IL1B secr inh -64, KB-V1 MDR tox inconclusive, KB-3-1 tox 18µM
Fc1ccc(-c2nc(-c3cccs3)[nH]c2-c2ccc(F)cc2)cc1	IL1B secr inh -62.8, KB-V1 MDR tox 16.4µM, KB-3-1 tox 18.4µM
Cc1ccc(-c2csc(C(O)c3ccc(F)c(F)c3)n2)cc1C (stereo not drawn)	HT1080 IDH1KD tx 21µM, HT1080-NT tox inconclusive
CCCCN1C(=N)N([C@@H](CCC)CN2CCC[C@H]2CN2C(N)=NC[C@H]2CC(C)C)C[C@H]1Cc1ccccc1	none
CNc1ccccc1C(C)(C)c1cc(-c2cccc([N+](=O)[O-])c2)no1	none
Cc1ccc2nc(-c3ccco3)c(Cc3ccccc3)n2c1	HT1080 IDH1KD tx 23µM, KB-V1 MDR tox inconclusive, HT1080-NT tox inconclusive
CCOC(=O)c1ccc2c(c1)n(CCO)c(C)[n+]2CC	none
O=C(Nc1ccn(Cc2ccccc2F)n1)c1ccc(COc2cc(Cl)ccc2Cl)o1	KB-V1 MDR tox 4.1µM
CCCn1c2ccc(F)cc2c2nnc(SCCN3CCCCC3)nc21	none
O=C(CSc1ccc2ccccc2n1)NC1CC1	KB-3-1 tox inconclusive
Cc1cc(=O)oc2cc(OCC(=O)N3CCC(C(N)=O)CC3)ccc12	none
Nc1nc2cc3c(cc2cc1C(=O)NCc1ccc(F)cc1)OCO3	HT1080 IDH1KD tx inconclusive, KB-3-1 tox 7.3µM, HT1080-NT tox inconclusive
O=c1[nH]c2ccccc2c(O)c1O	IL1B secr inh -92.1, HT1080 IDH1KD tx inconclusive, KB-V1 MDR tox inconclusive, KB-3-1 tox inconclusive, HT1080-NT tox 18.4µM
NCCC1CCCC(CCN)N1 (stereo not drawn)	none
CC(C)NC(=O)C1=CC(c2ccc3c(c2)OCO3)=NS(=O)(=O)N1C	none (no result: IL1B secr inh, HT1080 IDH1KD tx, HT1080-NT tox)
Cc1ccc(NC(=O)N2CCN(C(=O)c3nsc4ccccc34)CC2)cc1C	none (no result: IL1B secr inh, HT1080 IDH1KD tx, HT1080-NT tox)
COCCCNC(=O)/C(C#N)=C/c1cccc(NC(=O)c2ccccc2Cl)c1	IL1B secr inh -103.3, HT1080 IDH1KD tx 14.6µM, KB-V1 MDR tox inconclusive, HT1080-NT tox inconclusive
CC(C)C(C(=O)Nc1nccs1)c1ccc(Cl)cc1 (stereo not drawn)	HT1080 IDH1KD tx 10µM, KB-V1 MDR tox inconclusive, HT1080-NT tox inconclusive
COc1cc2c(cc1OC)CN(C(=O)CCNC(=O)c1ccccc1Cl)CC2	none
CSc1ccc(CCNC(=O)CN2C(=O)CCSc3ccccc32)cc1	none
c1ccc(N2CCN(c3nc(-c4cccs4)nc4ccccc34)CC2)cc1	IL1B secr inh -58
COc1cc(NC(=O)CSCc2ccccc2)c(C(=O)O)cc1OC	none
COc1ccc(N2C(=O)C(Cl)=C(Oc3cccc(OC)c3)C2=O)cc1	IL1B secr inh -102, HT1080 IDH1KD tx 21µM, HT1080-NT tox 18µM
CCOC(=O)c1sc(NC(=O)CSc2nnc(C(C)C)n2C)nc1C	KB-V1 MDR tox 23µM
CCC1CCCCN1CCCNC(=O)c1ccc2c(c1)N(Cc1ccc(F)cc1)C(=O)c1ccccc1S2=O (stereo not drawn)	IL1B secr inh -58, HT1080 IDH1KD tx 23µM, KB-3-1 tox inconclusive, HT1080-NT tox 21µM
CC(=O)N(c1nnc(-c2cccc(C)c2)s1)C1CCCC1	none
CCc1nc2oc3ccccc3c(=O)c2c(=O)n1-c1ccccc1	HT1080 IDH1KD tx inconclusive, KB-V1 MDR tox 15µM, HT1080-NT tox inconclusive
Cc1ccc(-n2ncc3c(=O)n(Cc4cccnc4)cnc32)cc1	KB-V1 MDR tox 12µM, KB-3-1 tox 18µM
Cc1ccc(CSc2ccc(-c3cccs3)nn2)cc1	KB-V1 MDR tox inconclusive
COc1ccc(CCn2c3c(c(=O)[nH]c2=S)CN(c2ccccc2)CN3)cc1OC	none (no result: IL1B secr inh, KB-V1 MDR tox, KB-3-1 tox)
CCC(=O)OCC(=O)N=c1sccn1Cc1ccccc1Cl	none
Cc1cccc(C(=O)N[C@H](C(=O)Nc2nnc(C3CC3)s2)C(C)C)c1	KB-V1 MDR tox inconclusive
CCc1ccc(C(=O)Nc2ccc(OC)c(S(=O)(=O)N3CCOCC3)c2)cc1	KB-V1 MDR tox 9.2µM
N#C/C(=C/c1ccc(F)cc1)c1nc(CCN2C(=O)c3ccccc3C2=O)cs1	none
Cn1c(=O)n(C)c2cc(NS(=O)(=O)c3ccc4c(c3)CCCC4)ccc21	HT1080 IDH1KD tx inconclusive, KB-V1 MDR tox 9.2µM, KB-3-1 tox 18.4µM, HT1080-NT tox inconclusive
COc1ccccc1-c1nnc(Sc2nc([N+](=O)[O-])nn2C)o1	IL1B secr inh -100, HT1080 IDH1KD tx 4µM, KB-V1 MDR tox inconclusive, KB-3-1 tox inconclusive, HT1080-NT tox 13µM
O=C(Cc1ccccc1)N1CCN=C1SCc1ccc([N+](=O)[O-])cc1	IL1B secr inh -55
CCN(C(=O)Cn1ccc(C(F)(F)F)n1)c1c(N)n(Cc2ccccc2)c(=O)[nH]c1=O	none
